# In the library only some 19% were active in any assay of this set; here they are far more common.
# S-ASM inh – blocks human secretory acid sphingomyelinase; 340,000 compounds, 0.006% hits; placental ASM, HMU-PC fluorogenic substrate, 60 min; AID 504937; Potency, µM (doses to about 57.5 µM), actives largely listed as inhibitors
# Target sequence (P17405 47-631 limits assumed): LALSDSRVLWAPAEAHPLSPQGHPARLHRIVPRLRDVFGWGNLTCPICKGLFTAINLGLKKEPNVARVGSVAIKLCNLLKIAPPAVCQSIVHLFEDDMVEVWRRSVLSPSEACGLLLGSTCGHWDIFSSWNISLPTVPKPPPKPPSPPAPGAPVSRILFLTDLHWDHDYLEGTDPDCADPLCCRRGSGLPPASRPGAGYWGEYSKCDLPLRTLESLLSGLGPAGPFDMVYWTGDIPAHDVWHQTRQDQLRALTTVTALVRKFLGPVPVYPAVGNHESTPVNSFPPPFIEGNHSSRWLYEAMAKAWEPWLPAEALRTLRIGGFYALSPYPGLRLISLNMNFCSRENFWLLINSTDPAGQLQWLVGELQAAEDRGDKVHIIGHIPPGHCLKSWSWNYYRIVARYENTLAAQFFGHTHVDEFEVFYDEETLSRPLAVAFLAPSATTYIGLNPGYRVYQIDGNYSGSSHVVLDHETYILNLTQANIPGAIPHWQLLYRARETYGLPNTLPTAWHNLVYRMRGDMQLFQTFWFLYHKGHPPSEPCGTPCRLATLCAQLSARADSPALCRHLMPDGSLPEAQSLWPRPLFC
#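 Human placenta-derived ASM preincubated with compound 10 min at room temperature, then reacted with 9 uM (final) fluorogenic HMU-PC substrate for 60 min at 37 C. Stop solution raises pH to 10; fluorescence read at Ex 386/Em 447 nm.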
# TDP1 cell CPT – DT40-hTDP1 cell growth loss with CPT; chicken DT40 Tdp1-/-;hTDP1 cells + 20 nM CPT, ATP luminescence, 48 h; Potency, µM (series often up to 46.2 µM), most hits filed as inhibitors; 420,000 compounds, 12% hits; AID 686979; also: nearly all actives have a fitted effect of over 55% in size
#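 Cell growth measured by CellTiter-Glo luminescence after a minimum 48 h, 37 C compound exposure with 20 nM CPT in Tdp1-knockout DT40 cells stably expressing hTDP1, seeded 400/well; qHTS titration format.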
# TGFb inhibitor – TGF-b pathway inhibition. HepG2 CAGA-GFP TGF-b/SMAD3 reporter, GFP fluorescence, 18 h; TGF-beta stimulated, 500 pg/mL final. Potency, µM (titrated, usually from 46.1 µM), hits mostly inhibitors. AID 588855. 410,000 compounds, 1.2% hits; also: nearly all actives have a fitted effect of over 65% in size
#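 Per well, imaged GFP fluorescence of HEPG2 CAGA-GFP cells gives the signal; cells get compound, then TGF-beta (500 pg/mL final), 18 h at 37 degrees C; %Activity versus -TGF-beta and +DMSO controls.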
# TDP1 cell noCPT – qHTS for Inhibitors of human tyrosyl-DNA phosphodiesterase 1 (TDP1): qHTS in cells in absence of CPT. DT40 Tdp1-/- hTDP1 cells, no CPT, ATP luminescence, 48 h. Potency, µM (titrated, usually from 46.2 µM), actives largely listed as inhibitors. 420,000 compounds, 15% hits; also: nearly all actives have a fitted effect of over 55% in size
#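 Camptothecin absent (DMSO only). Human TDP1-complemented DT40 knockout cells, 400 cells/well, 37 °C for minimum 48 hr; ATP measured via CellTiter-Glo, 30 min dark incubation, luminescence.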
# IL-1B inflam inh – blocks inflammasome-driven IL-1 beta release. activity change, % at 57.5 µM. THP-1 LPS/ATP IL-1B secretion, AlphaLISA, 16 h; stronger effect = lower value. AID 743279. 360,000 compounds, 4.7% hits; in the data active = activity change below about -50%; inconclusive = mostly about -30% to -49%
#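 Secreted IL-1B measured by AlphaLISA bead assay after 16 h compound exposure of THP-1 cells; compounds (final up to 57.5 uM) added 1 h before LPS (250 ng/mL) and ATP (1.25 mM) stimulation; lower signal means less secretion.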
# HepG2 viability – HepG2 cytotoxicity, counter-screen for TGF-b inhibitors | AID 588856 | Potency, µM (highest dose often 46.1 µM), most hits filed as cytotoxic | 410,000 compounds, 0.76% hits | HepG2 CAGA-GFP viability, ATP luminescence, 18 h
#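 HepG2 CAGA-GFP cells (1000/well, DMEM with 1% FBS) received compound, then TGF-beta at 500 pg/mL final, and were incubated 18 hours at 37 degrees C. Viability was read by CellTiter-Glo luminescence. Media-only wells were set as complete cell-killing and DMSO as no toxicity.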
# Numbers stand for hits; n = inactive; u = inconclusive; x = not tested or not shown. Unless noted, calls follow the shape of the dose curve; as a rule, active = well fitted curve in the direction sought with a large enough effect; inconclusive = small, poorly fitted or top-dose-only effect, or another doubt; inactive = no such curve, though single readings can be large; an effect the other way counts as inactive or inconclusive.
SMILES,S-ASM inh,TDP1 cell CPT,TGFb inhibitor,TDP1 cell noCPT,IL-1B inflam inh,HepG2 viability
N#CC(C#N)=C1C(=O)N(CCN2CCCCC2)c2ccccc21,n,16µM,n,18µM,u,n
CCCCn1c(N)c(N(Cc2ccccc2OC)C(=O)c2ccc([N+](=O)[O-])s2)c(=O)[nH]c1=O,n,u,u,18.4µM,n,n
CN(c1ccc(F)cc1)S(=O)(=O)c1ccc(Cl)c(C(=O)Nc2ccncc2)c1,n,18µM,u,13µM,n,n
O=C(Nc1ccc(-c2cn3ccccc3n2)cc1)c1ccc(Cl)cc1,n,23µM,n,9.2µM,n,n
Cn1c(=O)c2cc(NC(=O)CCc3ccc(O)cc3)ccc2n1Cc1cccc(C(F)(F)F)c1,x,u,n,21µM,n,n
O=C(c1ccccn1)N1CCN(c2ccc(C(F)(F)F)cn2)CC1,n,n,n,u,n,n
COc1ccc(OC)c(N(CC(=O)Nc2ccccc2F)S(=O)(=O)c2ccccc2)c1,n,n,n,n,n,n
O=C(CSc1nnc(-c2ccco2)n1-c1ccccc1)N1CCN(C(=O)c2ccco2)CC1,n,u,n,23.1µM,u,n
O=C(Cn1c(-c2ccccc2)c[n+]2ccsc12)c1ccc(Br)cc1,n,7.3µM,n,3.3µM,-86,n
Cc1nc2ccc(C(=O)N3c4ccccc4N=C(c4ccc5c(c4)OCO5)C3C(=O)NCc3ccccc3)cc2[nH]1 (configuration not stated),x,2.1µM,x,1.6µM,n,x
O=C(Nc1ccc(S(=O)(=O)NC2=NCCCCC2)cc1)c1cccs1,n,n,n,u,n,n
O=C1OCC(c2ccccc2)=C1c1ccccc1[N+](=O)[O-],n,n,n,u,n,n
CSc1ccc(C2CC(=O)Oc3c2c(=O)n(C)c2ccccc32)cc1 (configuration not stated),x,n,n,n,x,n
C(=N\n1cnnc1)/c1ccccn1,n,n,n,n,n,n
COc1ccc(CN2CCC(Cc3ccccc3)CC2)c(C)c1C,n,u,n,u,-78,n
Nc1nccc(SCc2ccc(Cl)cc2Cl)n1,n,n,n,n,x,n
CN1C[C@@H]2C(c3ccc(C(F)(F)F)cc3)C3(c4ccc(C#N)cc4)CC2(C3)[C@H]1c1ccccc1 (some centres not stated),n,10µM,n,23µM,n,n
COc1ccc(NC(=O)C[C@H]2C(=O)N(C3CCCCC3)C[C@@H]2C)cc1,x,n,n,n,n,n
COc1ccc(-c2cc(C(F)(F)F)nc(SCCC(=O)Nc3c(C)cccc3C)n2)cc1,x,x,n,x,x,n
CCc1ccc(S(=O)(=O)c2nnn3c2nc(NC2CCCCCC2)c2sccc23)cc1,x,u,n,16.4µM,x,n
CCN(CC)C(=O)C(Oc1ccc(S(=O)(=O)N2CCCC2)cc1[N+](=O)[O-])c1ccccc1 (configuration not stated),n,n,n,u,n,n
COc1ccc(Cl)cc1-c1cc(C(=O)N[C@H](C)c2ccccc2)[nH]n1,x,2.6µM,n,3.7µM,n,n
O=[N+]([O-])c1cccc(-c2noc3c2-c2nc(Cc4cccc5ccccc45)sc2CC3)c1,n,n,n,n,n,n
O=C(Nc1cc(F)ccc1F)c1cnn2c1NC(=C1CC1)C=C2C(F)F,x,u,n,u,x,n
O=c1cc(-c2cccc(F)c2)[nH]c2ccccc12,n,1µM,u,0.58µM,n,n
SMILES,S-ASM inh,TDP1 cell CPT,TGFb inhibitor,TDP1 cell noCPT,IL-1B inflam inh,HepG2 viability
Cc1cc(-c2ccnc(-n3ncc(C(=O)NCC4CCCN(C)C4)c3C3CC3)n2)c(C)s1 (configuration not stated),x,n,x,n,x,x
COc1ccc2oc(C(=O)NCc3cc(OC)c(OC)cc3OC)c(C)c2c1,n,23.1µM,n,16.4µM,n,n
COC(=O)CC1C2(C)CC34OC5(C)O[C@@]6(C7/C(=C(/OC)C(C)C)C(=O)OC(c8ccoc8)[C@@]7(C)C(OC(=O)C(C)C)C(OC)[C@]6(O5)[C@@]13C)C(OC)[C@]4(OC)C2OC(C)=O (some centres not stated),x,8.2µM,x,13µM,x,x
CC(C)CC(=O)NC(c1ccccc1Cl)c1c(O)ccc2ccccc12 (configuration not stated),n,u,u,n,-68,n
CCC1=C(OC(=O)N(CC)CC)N2C(=O)OC(=NCC3CC3)[C@]2(Cc2ccccc2)[C@H]2C1=CC[C@H]1C(=O)N(CC)C(=O)[C@H]12,n,16.4µM,n,20.6µM,u,n
COc1ccc(-n2nc(C(=O)N3CCN(c4cccc(C)c4C)CC3)c3c4ccccc4n(C)c3c2=O)cc1,x,n,n,n,x,n
Cn1c(=O)n(C)c2cc(S(=O)(=O)N3CCOCC3)ccc21,n,n,n,n,n,n
O=[N+]([O-])c1ccc(N2CCCCC2)nc1N1CCCCC1,n,u,n,20.6µM,n,n

# Bioassay records: PubChem BioAssay, National Center for Advancing Translational Sciences (NCATS)
